# Reference: ChEMBL document CHEMBL3988442, “University of Dundee, Small-Polar-MMV Screening Library” (2021)
# Out of some 85,000 compounds screened, about 440 (0.52%) showed an effect of 50% or more. This is one part of a sample in which strong results are shown more often than they occur.
# Assay: In vitro enzyme assay to detect hydrolysis of chlorophenol red-beta-D-[…] directly proportional to the number of Toxoplasma stably expressing beta-galactosidase
# Type: functional, organism-based, Toxoplasma gondii
# Set-up: scale not given: in the data most compounds retested in dose-response had high values
SMILES,Percent Effect (50 µM),Percent Effect (10 µM)
Fc1cnc(N2CCCC3(CCN(Cc4cccs4)C3)C2)nc1.O=C(O)C(F)(F)F.O=C(O)C(F)(F)F (stereo not drawn),–,-7.824%
CN(C)c1ncc2c(n1)C1(CCN(CC3CC3)C1)COC2.O=C(O)C(F)(F)F (stereo not drawn),–,-3.49%
O=C1C[C@H]2CC[C@@H](CN1)N2C1CSCCSC1,–,-1.323%
Cc1cc(C2CCCN2)on1 (stereo not drawn),-7.97%,–
NCCc1ccsc1,4.76%,–
CN[C@@H]1CCO[C@H]1c1cccnc1,-18.11%,–
O=C(C[C@H]1[C@H]2CN(Cc3ccncc3)C[C@@H]12)N1CCCC1.O=C(O)C(F)(F)F.O=C(O)C(F)(F)F,–,-5.891%
Clc1cnccc1CN1CCC2(CCOC2)C1 (stereo not drawn),3.263%,–
COC[C@H]1CCC[C@]12CN(Cc1cccc(C)n1)CCO2,–,72.48%
CC(C)(C)OC(=O)NC1CC2(CNC2)C1,-10.31%,–
CCC(C)Cn1nc(COC)oc1=O (stereo not drawn),3.972%,–
COCCN1C(=O)CC[C@@H]2[C@@H]1CCN2Cc1c(C)noc1C.O=C(O)C(F)(F)F,–,17.34%
CC(=O)N1CCC2(CC1)c1ncc(-c3cccnc3)n1CCN2C,–,-29.38%
COc1cccc(N2CCNCC2C)c1 (stereo not drawn),93.04%,–
COCCN1CCN(c2ccc(OC)cc2)CC1,-4.401%,–
Cc1nc(C)c(CN2CC3(CCNCC3)OC2=O)s1,-5.089%,–
CNC(CCO)Cc1ccccc1 (stereo not drawn),-16.85%,–
Cl.O=C1N(Cc2ccc(Cl)cc2)CCC12CCCNC2 (stereo not drawn),–,-3.809%
NCCCN1CCN(c2ccccc2)CC1,0.9017%,–
NCCc1ccc(Cl)s1,19.11%,–
NC1CCCCNC1=O (stereo not drawn),97.52%,–
CC1CN(C)CCC1=O (stereo not drawn),95.15%,–
Cc1cc(CNC(C)Cn2cccn2)on1 (stereo not drawn),9.614%,–
NCCc1ccc(F)cn1,2.533%,–
CCc1nsc(N2CCNCC2)n1,12.31%,–

SMILES,Percent Effect (50 µM),Percent Effect (10 µM)
NC1CCN(CC(F)F)CC1,56.61%,–
N[C@H]1[C@@H]2CC[C@H]1CN(CCn1cc(Cl)cn1)C2,17.19%,–
CC(C)N1CCN(Cc2ccc(N)nc2)CC1,-5.951%,–
Cc1cc(C(=O)N2C[C@@H]3CCCN[C@@H]3C2)cc(C)n1,-13.26%,–
CN1CCCN(C(=O)COc2ccccc2)CC1,-9.111%,–
N#Cc1ccccn1,-5.392%,–
Cc1ccc([C@@H](O)CN)cc1,-14.41%,–
CN1CCCN(C(=O)COc2ccc(C#N)cc2)CC1,10.92%,–
CO[C@H]1CCN(Cc2ccccn2)[C@@H]2CN(Cc3ccco3)C[C@H]12.O=C(O)C(F)(F)F.O=C(O)C(F)(F)F.O=C(O)C(F)(F)F,–,-1.554%
Cc1ncc(C(=O)N2C[C@@H]3CCCN[C@@H]3C2)cn1,-7.245%,–
COc1ccc(CN2CC[C@@]3(O)CCCC[C@H]3C2)cn1,-5.926%,–
COc1ccc(C)cc1CC(=O)N1CCN(CC(C)O)CC1 (stereo not drawn),–,-5.451%
Cc1ncc(C(=O)N2C[C@@H]3CCCN[C@@H]3C2)c(C)n1,63.53%,–
NCCc1cc(C(F)(F)F)ccn1,99.23%,–
c1nc(N2CCNCC2)c2sccc2n1,52.15%,–
Cc1ccc(C(=O)N2C[C@@H]3OCCN(C)[C@@H]3C2)cn1.O=C(O)C(F)(F)F,–,3.64%
COCCN1CCC2(COCc3cnc(N4CCOCC4)nc32)C1.O=C(O)C(F)(F)F (stereo not drawn),–,-0.4992%
CN1CCCN(C(=O)COc2ccc(Br)cc2)CC1,68.33%,–
CC(C)N1CCN(Cc2nnnn2C2CC2)CC1,-4.596%,–
c1cc2sccc2c(N2CCNCC2)n1,13.67%,–
COc1cccc(C(C)N2CCNCC2)c1 (stereo not drawn),-0.2947%,–
NCCc1ccc(C(F)(F)F)cn1,-0.7951%,–
Fc1cnc(N2CCC3(CC2)CN(Cc2cccs2)CCO3)nc1.O=C(O)C(F)(F)F.O=C(O)C(F)(F)F,–,21.36%
NCCC1COc2ccccc2O1 (stereo not drawn),1.961%,–
COc1ccc(Cl)c(N2CCNCC2)c1,12.14%,–

SMILES,Percent Effect (50 µM),Percent Effect (10 µM)
CCc1cnc(N2CCNCC2)s1,54.04%,–
NCC1CCN(CC(F)F)CC1,1.969%,–
CC(c1nc(C(C)(C)C)no1)N1CCN(C)CC1 (stereo not drawn),8.823%,–
Cc1nc(C(=O)N[C@H]2COC[C@@H]2N2CCCCC2)cs1,–,24.19%
CCC(O)CN1CCN(C(=O)Cc2cc(C)ccc2OC)CC1 (stereo not drawn),–,16.53%
CNC1CCNC1=O (stereo not drawn),22.45%,–
Cn1cc(CCN)nn1,26.5%,–
CCN1CCN(Cc2nnnn2C2CC2)CC1,99.81%,–
CCCn1nnnc1CN1CCN(CC)CC1,-8.148%,–
CN(CC(N)=O)C1Cc2ccccc2C1,-5.488%,–
Cn1c(CCN2CCN(c3ccc(O)cc3)CC2)nc2ccccc21,–,79.1%
CN1CCN2C(=O)N(C3CCCCC3)C[C@H]2C1,–,-2.107%
CC[C@@H]1N(Cc2ccncc2)CCC[C@]12CCC(=O)N2C.O=C(O)C(F)(F)F.O=C(O)C(F)(F)F,–,-4.695%
O=C(C[C@@H]1COC[C@H]2CN(Cc3cccnc3)C[C@@H]12)N1CCCC1.O=C(O)C(F)(F)F.O=C(O)C(F)(F)F,–,-13.82%
NCCC1CSc2ccccc2O1 (stereo not drawn),65.01%,–
C[S+](C)[c-]1c(=O)[nH]c(=O)n(CCc2ccc(F)cc2)c1=O,–,11.54%
Cc1cc(C(=O)N2CC[C@H]3CC[C@@H](C2)N3)nc(C)n1,2.124%,–
CCCN1CCN(Cc2nccn2C)CC1,5.907%,–
COc1ccc(CCN)c(Cl)c1,6.537%,–
O=C1NC[C@H]2NCCC[C@@H]12,-10.77%,–
COCCNC(=O)[C@H]1C[C@@H]2CCN(Cc3ccncc3)C[C@H]2O1.O=C(O)C(F)(F)F.O=C(O)C(F)(F)F,–,3.499%
COc1ccc(C)cc1CC(=O)N1CCN(C)CC1,93.86%,–
O=C(N[C@H]1COC[C@@H]1N1CCCCC1)c1cnc[nH]1,53.1%,–
